Experimental data published in PMC9838217, “Structure of SALL4 zinc finger domain reveals link between AT-rich DNA binding and Okihiro syndrome”.
Numbering of substitutions follows the chain as printed.

Key:
[1] = biological target: T1, SALL4 ZFC4 R900W (HT-SELEX) (Mus musculus, UniProt Q8BX22 870-940, R900W); assay: HT-SELEX; high values mean tight binding; details: protein: recombinant; vector His6-GST; dsDNA, one strand shown
T1 sequence: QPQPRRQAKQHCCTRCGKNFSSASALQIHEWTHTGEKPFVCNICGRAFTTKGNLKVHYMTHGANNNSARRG
Outline: (§1)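 Purified recombinant mouse SALL4 zinc finger cluster 4 (residues 870–940, 1 µg) was incubated with library DNA (1.5 µg first cycle, 200 ng later) in 100 µl of 10 mM Tris–HCl pH 7.5, 50 mM NaCl, poly(dI-dC) and DTT for 10 min at room temperature, with Ni2+ bead capture and reselection for up to 6 cycles in triplicate. MiSeq reads were scanned for 6-mers. Binding signal is each canonical k-mer's read fraction as fold change relative to the initial random library.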

[2] = biological target: T2, SALL4 ZFC4 G921D (HT-SELEX) (Mus musculus, UniProt Q8BX22 870-940, G921D); assay: HT-SELEX; high values mean tight binding; details: protein: recombinant; vector His6-GST; dsDNA, one strand shown
T2 sequence: T1 sequence with W31R, G52D
Outline: as §1

Row | Sequence | binding signal [1] [fold-change vs cycle 0] | binding signal [2] [fold-change vs cycle 0]
1 | GCGGAA | 0.245 ± 0.0256 | 0.373 ± 0.0585
2 | CACCCC | 0.309 ± 0.0175 | 0.407 ± 0.058
3 | GCGTCA | 0.266 ± 0.00412 | 0.39 ± 0.0541
4 | CGGGTC | 0.212 ± 0.0149 | 0.342 ± 0.0694
5 | GGGCTA | 0.35 ± 0.0254 | 0.487 ± 0.0896
6 | AGTCGC | 0.244 ± 0.0172 | 0.386 ± 0.0654
7 | GATCGC | 0.301 ± 0.0313 | 0.461 ± 0.0896
8 | CCGCCA | 0.105 ± 0.00392 | 0.218 ± 0.0543
9 | AGCCGA | 0.263 ± 0.0162 | 0.384 ± 0.065
10 | GGGCGA | 0.127 ± 0.00943 | 0.251 ± 0.0728
11 | AGCAGC | 0.286 ± 0.013 | 0.426 ± 0.0467
12 | CCCCCA | 0.312 ± 0.0194 | 0.423 ± 0.0709
13 | AGGCTG | 0.37 ± 0.0148 | 0.493 ± 0.0564
14 | CGCGCC | 0.0255 ± 0.00279 | 0.0934 ± 0.0574
15 | CTGGCC | 0.139 ± 0.00982 | 0.255 ± 0.0712
16 | CCCGTC | 0.236 ± 0.0162 | 0.34 ± 0.0606
17 | CAGGCG | 0.129 ± 0.00318 | 0.24 ± 0.0647
18 | CCCGAG | 0.2602 ± 0.00145 | 0.386 ± 0.0692
19 | GACCCC | 0.276 ± 0.00974 | 0.391 ± 0.051
20 | GCGAGC | 0.103 ± 0.00798 | 0.229 ± 0.0707
21 | GCCAGA | 0.289 ± 0.0233 | 0.414 ± 0.0657
22 | ACCCCC | 0.324 ± 0.0114 | 0.419 ± 0.0596
23 | CAGCGC | 0.0744 ± 0.00642 | 0.177 ± 0.0788
24 | CGCTCC | 0.165 ± 0.00419 | 0.29 ± 0.0821
25 | ACTATG | 1.37 ± 0.0399 | 1.34 ± 0.0843
26 | AGCCCG | 0.14 ± 0.0115 | 0.253 ± 0.0774
27 | GAGCCA | 0.301 ± 0.00918 | 0.466 ± 0.0659

Row | Sequence | binding signal [1] [fold-change vs cycle 0] | binding signal [2] [fold-change vs cycle 0]
28 | GGCGTA | 0.242 ± 0.0221 | 0.377 ± 0.0541
29 | GCTGCA | 0.256 ± 0.0235 | 0.379 ± 0.0774
30 | AGTGGC | 0.299 ± 0.0198 | 0.455 ± 0.0604
31 | GCCCTA | 0.353 ± 0.0173 | 0.496 ± 0.0842
32 | AGCGAC | 0.253 ± 0.0224 | 0.41 ± 0.0789
33 | CACGGG | 0.253 ± 0.0129 | 0.366 ± 0.0584
34 | CCGTCC | 0.206 ± 0.0173 | 0.337 ± 0.0624
35 | CGAGCA | 0.299 ± 0.00719 | 0.447 ± 0.0658
36 | GCACGA | 0.281 ± 0.0197 | 0.432 ± 0.0801
37 | GAGCGA | 0.326 ± 0.0151 | 0.483 ± 0.0727
38 | CGCGAC | 0.088 ± 0.0103 | 0.202 ± 0.0599
39 | CCGACC | 0.172 ± 0.00253 | 0.309 ± 0.075
40 | AGGCAC | 0.34 ± 0.0246 | 0.486 ± 0.0565
41 | ACCGCT | 0.31 ± 0.02 | 0.44 ± 0.0953
42 | AGCCCA | 0.323 ± 0.00919 | 0.465 ± 0.0703
43 | CGCGTA | 0.224 ± 0.0194 | 0.34 ± 0.0644
44 | GGCCCA | 0.126 ± 0.00969 | 0.245 ± 0.0696
45 | GCAGCC | 0.112 ± 0.0161 | 0.221 ± 0.0775
46 | CGGCAC | 0.0866 ± 0.0073 | 0.207 ± 0.0784
47 | CGCTCA | 0.311 ± 0.0311 | 0.445 ± 0.0603
48 | GCTAGC | 0.329 ± 0.0178 | 0.477 ± 0.0879
49 | ACCATA | 1.42 ± 0.0261 | 1.36 ± 0.0475
50 | CGTGCC | 0.121 ± 0.0106 | 0.246 ± 0.0768
51 | GCCACC | 0.153 ± 0.0112 | 0.282 ± 0.0759
52 | GGCGAA | 0.216 ± 0.00992 | 0.36 ± 0.0782
53 | GGCGCA | 0.0622 ± 0.0107 | 0.16 ± 0.0742
54 | CATGGC | 0.357 ± 0.0224 | 0.495 ± 0.0505

Row | Sequence | binding signal [1] [fold-change vs cycle 0] | binding signal [2] [fold-change vs cycle 0]
55 | AGCACG | 0.337 ± 0.0173 | 0.468 ± 0.0696
56 | GTGGCA | 0.276 ± 0.00829 | 0.424 ± 0.0569
57 | GCGAAC | 0.281 ± 0.0107 | 0.417 ± 0.0584
58 | CGGGCC | 0.0506 ± 0.00629 | 0.15 ± 0.0772
59 | CCGTCG | 0.147 ± 0.00952 | 0.245 ± 0.0616
60 | AAGCGC | 0.162 ± 0.0133 | 0.302 ± 0.0877
61 | CCTCGC | 0.171 ± 0.0115 | 0.295 ± 0.0773
62 | ATGGGC | 0.3096 ± 0.00283 | 0.446 ± 0.0581
63 | CGCACC | 0.132 ± 0.00899 | 0.24 ± 0.0749
64 | AGGGGC | 0.195 ± 0.00634 | 0.332 ± 0.0629
65 | GCGGCC | 0.0274 ± 0.00551 | 0.107 ± 0.0539
66 | ACGAGC | 0.322 ± 0.019 | 0.459 ± 0.061
67 | GCGTCC | 0.152 ± 0.014 | 0.258 ± 0.0705
68 | ATCGCG | 0.221 ± 0.00468 | 0.363 ± 0.0564
69 | ACTCGC | 0.3364 ± 0.000841 | 0.463 ± 0.0712
70 | GAGGGC | 0.201 ± 0.0133 | 0.323 ± 0.085
71 | CGTCGC | 0.097 ± 0.00631 | 0.194 ± 0.077
72 | GCGTAC | 0.308 ± 0.00417 | 0.455 ± 0.0643
73 | GCGACA | 0.186 ± 0.0276 | 0.338 ± 0.0565
74 | AGCGTG | 0.35 ± 0.0043 | 0.476 ± 0.0501
75 | AGAGCG | 0.324 ± 0.0123 | 0.489 ± 0.067
76 | GCGCAC | 0.0689 ± 0.0069 | 0.167 ± 0.0842
77 | GTCGAC | 0.301 ± 0.0134 | 0.452 ± 0.0612
78 | CGGCCC | 0.0477 ± 0.00335 | 0.134 ± 0.0582
79 | ACGCGC | 0.0585 ± 0.00894 | 0.159 ± 0.07
